# Legend:
# [1] = target: T1, Serine/threonine-protein kinase Nek9 (Homo sapiens) (UniProt Q8TD19); details: at 1 µM;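 also: each value is a mean percent inhibition of NEK9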
# T1 sequence (whole entry): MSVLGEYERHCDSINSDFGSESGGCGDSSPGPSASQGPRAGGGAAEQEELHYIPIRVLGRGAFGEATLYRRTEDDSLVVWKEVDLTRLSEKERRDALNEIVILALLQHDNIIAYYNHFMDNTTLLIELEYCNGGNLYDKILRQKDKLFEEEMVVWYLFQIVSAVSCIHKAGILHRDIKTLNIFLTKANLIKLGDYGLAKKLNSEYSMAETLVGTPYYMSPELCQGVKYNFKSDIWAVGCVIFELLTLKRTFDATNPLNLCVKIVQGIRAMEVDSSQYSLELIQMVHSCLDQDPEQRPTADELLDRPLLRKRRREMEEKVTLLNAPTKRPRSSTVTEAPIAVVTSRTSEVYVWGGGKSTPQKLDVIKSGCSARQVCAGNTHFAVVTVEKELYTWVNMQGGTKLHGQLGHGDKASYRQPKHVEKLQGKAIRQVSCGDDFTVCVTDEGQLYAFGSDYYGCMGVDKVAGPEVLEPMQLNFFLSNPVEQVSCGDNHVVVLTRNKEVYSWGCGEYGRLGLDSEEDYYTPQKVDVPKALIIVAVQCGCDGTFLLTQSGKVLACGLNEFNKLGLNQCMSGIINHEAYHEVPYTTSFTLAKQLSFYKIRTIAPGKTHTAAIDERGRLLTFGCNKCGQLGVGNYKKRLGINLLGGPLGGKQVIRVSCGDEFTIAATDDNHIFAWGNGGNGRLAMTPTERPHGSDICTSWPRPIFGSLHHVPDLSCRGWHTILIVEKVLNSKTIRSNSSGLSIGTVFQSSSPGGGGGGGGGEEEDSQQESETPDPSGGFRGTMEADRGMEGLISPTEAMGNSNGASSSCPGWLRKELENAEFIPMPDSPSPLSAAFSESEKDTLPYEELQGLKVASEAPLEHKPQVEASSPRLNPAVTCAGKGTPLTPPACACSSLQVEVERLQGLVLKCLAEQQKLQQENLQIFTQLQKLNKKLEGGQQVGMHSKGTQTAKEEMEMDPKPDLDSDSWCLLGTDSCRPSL
# [2] = target: Serine/threonine-protein kinase PLK1 (Homo sapiens) (UniProt P53350); details: at 0.1 µM
# Serine/threonine-protein kinase PLK1 (Homo sapiens), sequence (P53350 whole entry): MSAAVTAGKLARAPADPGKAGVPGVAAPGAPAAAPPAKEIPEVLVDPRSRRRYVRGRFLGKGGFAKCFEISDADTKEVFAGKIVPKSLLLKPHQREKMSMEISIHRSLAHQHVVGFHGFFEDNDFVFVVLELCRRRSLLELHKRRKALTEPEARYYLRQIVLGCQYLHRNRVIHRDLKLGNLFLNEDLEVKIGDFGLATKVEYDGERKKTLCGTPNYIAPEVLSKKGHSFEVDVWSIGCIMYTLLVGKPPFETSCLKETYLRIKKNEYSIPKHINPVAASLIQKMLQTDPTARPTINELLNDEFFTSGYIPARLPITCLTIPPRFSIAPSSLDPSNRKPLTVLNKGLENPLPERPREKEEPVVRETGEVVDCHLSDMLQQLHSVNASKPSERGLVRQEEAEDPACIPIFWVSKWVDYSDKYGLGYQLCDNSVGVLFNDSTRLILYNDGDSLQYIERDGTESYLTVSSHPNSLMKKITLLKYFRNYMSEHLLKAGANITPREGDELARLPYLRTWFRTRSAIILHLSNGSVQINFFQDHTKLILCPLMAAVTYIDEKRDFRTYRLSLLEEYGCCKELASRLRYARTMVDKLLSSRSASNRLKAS
# [3] = target: Serine/threonine-protein kinase PLK1 (Homo sapiens) (UniProt P53350); details: at 1 µM
# [4] = target: T2, Dual specificity protein kinase TTK (Homo sapiens) (UniProt P33981); details: at 0.1 µM
# T2 sequence (whole entry): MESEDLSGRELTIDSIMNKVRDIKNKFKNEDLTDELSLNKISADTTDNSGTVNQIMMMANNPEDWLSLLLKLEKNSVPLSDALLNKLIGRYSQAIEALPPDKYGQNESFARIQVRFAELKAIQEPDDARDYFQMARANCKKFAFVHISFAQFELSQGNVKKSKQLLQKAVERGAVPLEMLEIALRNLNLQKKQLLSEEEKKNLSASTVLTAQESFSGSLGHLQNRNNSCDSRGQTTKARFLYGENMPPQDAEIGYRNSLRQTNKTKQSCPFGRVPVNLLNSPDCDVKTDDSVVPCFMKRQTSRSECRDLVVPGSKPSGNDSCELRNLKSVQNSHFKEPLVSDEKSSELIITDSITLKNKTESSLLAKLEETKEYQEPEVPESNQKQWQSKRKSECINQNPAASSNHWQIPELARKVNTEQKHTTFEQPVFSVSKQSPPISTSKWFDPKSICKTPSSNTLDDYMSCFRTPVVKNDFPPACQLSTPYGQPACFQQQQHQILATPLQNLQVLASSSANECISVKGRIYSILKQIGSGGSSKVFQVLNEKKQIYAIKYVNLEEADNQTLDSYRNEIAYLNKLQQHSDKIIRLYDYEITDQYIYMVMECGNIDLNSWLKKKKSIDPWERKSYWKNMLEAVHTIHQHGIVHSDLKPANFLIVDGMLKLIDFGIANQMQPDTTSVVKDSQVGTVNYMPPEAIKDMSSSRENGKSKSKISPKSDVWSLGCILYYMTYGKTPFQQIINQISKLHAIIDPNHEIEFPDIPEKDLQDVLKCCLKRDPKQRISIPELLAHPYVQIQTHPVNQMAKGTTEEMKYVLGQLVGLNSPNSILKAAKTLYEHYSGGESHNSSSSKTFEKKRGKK
# [5] = test system: T3, Receptor-type tyrosine-protein kinase FLT3 (Homo sapiens), P36888 [D835Y]; details: at 1 µM
# T3 sequence (whole entry): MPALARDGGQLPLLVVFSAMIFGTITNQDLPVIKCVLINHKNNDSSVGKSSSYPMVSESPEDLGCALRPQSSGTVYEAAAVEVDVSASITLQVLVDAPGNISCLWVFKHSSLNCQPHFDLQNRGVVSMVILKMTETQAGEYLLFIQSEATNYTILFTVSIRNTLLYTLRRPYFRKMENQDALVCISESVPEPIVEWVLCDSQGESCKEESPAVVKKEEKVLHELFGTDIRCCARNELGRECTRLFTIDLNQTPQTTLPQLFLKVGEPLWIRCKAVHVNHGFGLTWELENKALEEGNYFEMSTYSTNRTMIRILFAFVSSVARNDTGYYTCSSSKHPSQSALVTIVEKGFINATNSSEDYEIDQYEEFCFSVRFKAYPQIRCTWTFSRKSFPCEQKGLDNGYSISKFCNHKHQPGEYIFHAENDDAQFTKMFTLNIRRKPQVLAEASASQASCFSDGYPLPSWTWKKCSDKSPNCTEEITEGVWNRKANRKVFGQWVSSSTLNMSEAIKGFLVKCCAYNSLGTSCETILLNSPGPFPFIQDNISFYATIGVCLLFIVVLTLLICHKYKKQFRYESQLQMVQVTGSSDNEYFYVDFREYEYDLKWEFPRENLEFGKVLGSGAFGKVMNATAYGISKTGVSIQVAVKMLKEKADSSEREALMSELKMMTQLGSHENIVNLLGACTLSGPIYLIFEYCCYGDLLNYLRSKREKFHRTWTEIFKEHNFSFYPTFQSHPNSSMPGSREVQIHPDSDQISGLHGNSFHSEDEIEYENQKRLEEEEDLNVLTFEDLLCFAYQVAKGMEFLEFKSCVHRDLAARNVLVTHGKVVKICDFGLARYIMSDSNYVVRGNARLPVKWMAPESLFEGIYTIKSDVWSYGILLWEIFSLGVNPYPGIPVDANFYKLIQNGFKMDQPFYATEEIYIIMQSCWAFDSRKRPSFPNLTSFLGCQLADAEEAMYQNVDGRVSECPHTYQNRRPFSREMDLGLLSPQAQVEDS
# [6] = target: Vascular endothelial growth factor receptor 3 (Homo sapiens) (UniProt P35916); details: at 0.1 µM
# [7] = target: Vascular endothelial growth factor receptor 3 (Homo sapiens) (UniProt P35916); details: at 1 µM
# [8] = target: Macrophage colony-stimulating factor 1 receptor (Homo sapiens) (UniProt P07333); details: at 0.1 µM
# Macrophage colony-stimulating factor 1 receptor (Homo sapiens), sequence (P07333 whole entry): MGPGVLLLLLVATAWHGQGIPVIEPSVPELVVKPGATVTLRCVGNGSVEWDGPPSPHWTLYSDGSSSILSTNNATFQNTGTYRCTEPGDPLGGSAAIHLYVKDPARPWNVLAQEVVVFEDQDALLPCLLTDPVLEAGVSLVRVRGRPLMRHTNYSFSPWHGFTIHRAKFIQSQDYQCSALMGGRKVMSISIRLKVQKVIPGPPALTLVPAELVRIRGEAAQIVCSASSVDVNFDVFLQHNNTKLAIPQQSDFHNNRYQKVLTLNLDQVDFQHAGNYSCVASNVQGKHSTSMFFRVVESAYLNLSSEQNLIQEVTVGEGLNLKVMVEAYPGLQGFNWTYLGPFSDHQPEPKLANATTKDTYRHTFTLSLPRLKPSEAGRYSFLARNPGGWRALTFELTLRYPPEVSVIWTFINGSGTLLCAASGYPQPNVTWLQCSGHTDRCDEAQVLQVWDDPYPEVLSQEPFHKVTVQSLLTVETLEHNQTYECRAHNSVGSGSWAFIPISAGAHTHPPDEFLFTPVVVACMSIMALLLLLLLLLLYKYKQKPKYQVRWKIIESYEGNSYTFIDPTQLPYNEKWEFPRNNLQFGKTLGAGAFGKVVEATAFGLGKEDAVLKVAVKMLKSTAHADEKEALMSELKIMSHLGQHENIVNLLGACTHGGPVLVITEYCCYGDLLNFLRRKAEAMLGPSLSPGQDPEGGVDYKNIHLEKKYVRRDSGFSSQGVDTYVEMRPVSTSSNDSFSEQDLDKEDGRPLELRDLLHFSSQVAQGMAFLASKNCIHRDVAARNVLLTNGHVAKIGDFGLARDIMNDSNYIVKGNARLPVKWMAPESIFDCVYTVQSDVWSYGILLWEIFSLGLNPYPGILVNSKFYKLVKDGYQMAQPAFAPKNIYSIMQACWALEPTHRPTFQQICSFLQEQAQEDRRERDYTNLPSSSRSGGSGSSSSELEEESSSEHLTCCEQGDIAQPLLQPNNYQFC
# [9] = target: Macrophage colony-stimulating factor 1 receptor (Homo sapiens) (UniProt P07333); details: at 1 µM
# [10] = target: Tyrosine-protein kinase Fyn (Homo sapiens) (UniProt P06241); details: at 0.1 µM
# [11] = target: Tyrosine-protein kinase Fyn (Homo sapiens) (UniProt P06241); details: at 1 µM
# [12] = target: Tyrosine-protein kinase HCK (Homo sapiens) (UniProt P08631); details: at 0.1 µM
# Tyrosine-protein kinase HCK (Homo sapiens), sequence (P08631 2-526 limits assumed): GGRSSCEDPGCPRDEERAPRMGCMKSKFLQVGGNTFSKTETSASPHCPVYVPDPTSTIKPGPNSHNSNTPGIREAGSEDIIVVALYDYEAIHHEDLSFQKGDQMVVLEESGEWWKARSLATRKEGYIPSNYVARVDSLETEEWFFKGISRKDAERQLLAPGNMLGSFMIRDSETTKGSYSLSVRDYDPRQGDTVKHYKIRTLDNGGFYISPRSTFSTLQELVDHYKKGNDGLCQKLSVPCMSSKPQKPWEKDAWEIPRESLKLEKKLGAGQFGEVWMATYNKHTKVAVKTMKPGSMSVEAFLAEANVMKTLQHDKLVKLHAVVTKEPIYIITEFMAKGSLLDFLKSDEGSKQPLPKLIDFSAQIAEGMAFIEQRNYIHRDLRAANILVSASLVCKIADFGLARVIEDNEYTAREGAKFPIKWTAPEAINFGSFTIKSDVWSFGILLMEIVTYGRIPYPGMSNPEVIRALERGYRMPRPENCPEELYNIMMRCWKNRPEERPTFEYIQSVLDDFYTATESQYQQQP
# [13] = target: Tyrosine-protein kinase HCK (Homo sapiens) (UniProt P08631); details: at 1 µM
# [14] = target: Insulin-like growth factor 1 receptor (Homo sapiens) (UniProt P08069); details: at 0.1 µM
# Insulin-like growth factor 1 receptor (Homo sapiens), sequence (P08069 31-736 limits assumed): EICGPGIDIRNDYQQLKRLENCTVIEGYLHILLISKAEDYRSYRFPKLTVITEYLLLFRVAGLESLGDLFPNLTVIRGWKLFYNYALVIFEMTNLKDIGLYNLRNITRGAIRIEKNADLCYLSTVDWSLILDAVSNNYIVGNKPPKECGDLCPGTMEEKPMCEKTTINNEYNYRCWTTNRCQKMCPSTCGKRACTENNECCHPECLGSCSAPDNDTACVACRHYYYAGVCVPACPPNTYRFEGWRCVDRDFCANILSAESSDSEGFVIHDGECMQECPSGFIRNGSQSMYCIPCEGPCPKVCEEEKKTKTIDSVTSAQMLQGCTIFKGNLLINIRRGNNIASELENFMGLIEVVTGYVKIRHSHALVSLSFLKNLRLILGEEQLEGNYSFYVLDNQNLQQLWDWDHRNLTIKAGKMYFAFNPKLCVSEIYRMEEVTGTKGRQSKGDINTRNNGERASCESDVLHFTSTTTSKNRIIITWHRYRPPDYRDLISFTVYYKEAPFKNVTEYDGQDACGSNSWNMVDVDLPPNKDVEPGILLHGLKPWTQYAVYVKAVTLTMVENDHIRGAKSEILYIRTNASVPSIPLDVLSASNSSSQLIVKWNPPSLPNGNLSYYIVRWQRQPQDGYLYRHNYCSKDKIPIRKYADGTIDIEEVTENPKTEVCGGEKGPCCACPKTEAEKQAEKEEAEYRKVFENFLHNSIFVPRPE
# Insulin-like growth factor 1 receptor (Homo sapiens), sequence (P08069 741-1367 limits assumed): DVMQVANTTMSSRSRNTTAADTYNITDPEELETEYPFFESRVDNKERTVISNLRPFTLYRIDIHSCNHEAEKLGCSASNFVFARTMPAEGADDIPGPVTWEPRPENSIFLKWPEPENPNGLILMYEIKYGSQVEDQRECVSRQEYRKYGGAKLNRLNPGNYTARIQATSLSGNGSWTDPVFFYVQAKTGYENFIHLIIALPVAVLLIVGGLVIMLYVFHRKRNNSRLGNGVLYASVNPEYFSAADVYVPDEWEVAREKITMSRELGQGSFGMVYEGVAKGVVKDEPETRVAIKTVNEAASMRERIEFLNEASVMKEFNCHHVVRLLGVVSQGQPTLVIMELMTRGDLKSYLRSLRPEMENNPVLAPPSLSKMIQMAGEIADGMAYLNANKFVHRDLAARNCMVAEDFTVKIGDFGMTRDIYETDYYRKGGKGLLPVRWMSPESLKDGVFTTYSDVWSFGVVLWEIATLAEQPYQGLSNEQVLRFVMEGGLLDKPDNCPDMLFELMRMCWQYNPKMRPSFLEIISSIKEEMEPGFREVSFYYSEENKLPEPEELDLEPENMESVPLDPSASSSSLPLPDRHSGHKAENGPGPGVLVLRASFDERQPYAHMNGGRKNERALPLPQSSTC
# [15] = target: Insulin-like growth factor 1 receptor (Homo sapiens) (UniProt P08069); details: at 1 µM
# [16] = target: Insulin receptor (Homo sapiens) (UniProt P06213); details: at 0.1 µM
# [17] = target: Insulin receptor (Homo sapiens) (UniProt P06213); details: at 1 µM
# [18] = target: Insulin receptor-related protein (Homo sapiens) (UniProt P14616); details: at 0.1 µM
# Insulin receptor-related protein (Homo sapiens), sequence (P14616 27-742 limits assumed): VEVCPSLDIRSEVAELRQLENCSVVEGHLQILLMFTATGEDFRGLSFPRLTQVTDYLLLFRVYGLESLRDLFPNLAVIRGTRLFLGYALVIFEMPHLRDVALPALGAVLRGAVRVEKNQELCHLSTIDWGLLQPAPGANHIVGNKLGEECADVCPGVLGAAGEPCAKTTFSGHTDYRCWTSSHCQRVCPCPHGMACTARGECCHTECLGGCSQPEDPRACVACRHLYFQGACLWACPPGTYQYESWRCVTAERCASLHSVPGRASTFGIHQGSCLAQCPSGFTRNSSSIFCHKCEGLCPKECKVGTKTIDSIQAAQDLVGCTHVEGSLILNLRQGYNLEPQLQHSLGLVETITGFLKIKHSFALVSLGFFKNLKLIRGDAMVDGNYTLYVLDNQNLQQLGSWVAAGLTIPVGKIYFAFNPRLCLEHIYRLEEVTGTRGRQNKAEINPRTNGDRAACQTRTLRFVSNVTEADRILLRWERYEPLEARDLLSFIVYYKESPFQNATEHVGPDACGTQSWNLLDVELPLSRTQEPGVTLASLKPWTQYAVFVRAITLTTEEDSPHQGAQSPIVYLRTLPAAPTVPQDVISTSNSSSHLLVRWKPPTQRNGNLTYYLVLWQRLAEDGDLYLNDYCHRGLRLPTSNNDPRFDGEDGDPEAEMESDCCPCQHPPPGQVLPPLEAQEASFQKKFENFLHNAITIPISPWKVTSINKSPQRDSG
# Insulin receptor-related protein (Homo sapiens), sequence (P14616 747-1297 limits assumed): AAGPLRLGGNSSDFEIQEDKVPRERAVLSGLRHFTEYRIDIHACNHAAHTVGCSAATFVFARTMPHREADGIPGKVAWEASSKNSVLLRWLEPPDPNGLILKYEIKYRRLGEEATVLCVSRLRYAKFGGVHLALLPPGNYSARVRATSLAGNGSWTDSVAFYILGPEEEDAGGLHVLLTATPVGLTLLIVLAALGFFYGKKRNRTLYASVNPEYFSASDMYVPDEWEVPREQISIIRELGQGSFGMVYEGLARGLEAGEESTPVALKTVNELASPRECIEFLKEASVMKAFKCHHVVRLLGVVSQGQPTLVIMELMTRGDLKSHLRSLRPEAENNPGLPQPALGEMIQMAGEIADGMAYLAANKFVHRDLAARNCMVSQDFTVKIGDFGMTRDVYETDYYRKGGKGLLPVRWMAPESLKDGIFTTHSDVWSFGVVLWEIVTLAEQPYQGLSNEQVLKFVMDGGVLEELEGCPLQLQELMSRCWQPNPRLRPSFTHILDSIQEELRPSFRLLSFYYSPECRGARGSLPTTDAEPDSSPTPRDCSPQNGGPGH
# [19] = target: Insulin receptor-related protein (Homo sapiens) (UniProt P14616); details: at 1 µM
# [20] = target: T4, Tyrosine-protein kinase ITK/TSK (Homo sapiens) (UniProt Q08881); details: at 0.1 µM;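 also: mean percent inhibition of ITK from the GSK PKIS screen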
# T4 sequence (whole entry): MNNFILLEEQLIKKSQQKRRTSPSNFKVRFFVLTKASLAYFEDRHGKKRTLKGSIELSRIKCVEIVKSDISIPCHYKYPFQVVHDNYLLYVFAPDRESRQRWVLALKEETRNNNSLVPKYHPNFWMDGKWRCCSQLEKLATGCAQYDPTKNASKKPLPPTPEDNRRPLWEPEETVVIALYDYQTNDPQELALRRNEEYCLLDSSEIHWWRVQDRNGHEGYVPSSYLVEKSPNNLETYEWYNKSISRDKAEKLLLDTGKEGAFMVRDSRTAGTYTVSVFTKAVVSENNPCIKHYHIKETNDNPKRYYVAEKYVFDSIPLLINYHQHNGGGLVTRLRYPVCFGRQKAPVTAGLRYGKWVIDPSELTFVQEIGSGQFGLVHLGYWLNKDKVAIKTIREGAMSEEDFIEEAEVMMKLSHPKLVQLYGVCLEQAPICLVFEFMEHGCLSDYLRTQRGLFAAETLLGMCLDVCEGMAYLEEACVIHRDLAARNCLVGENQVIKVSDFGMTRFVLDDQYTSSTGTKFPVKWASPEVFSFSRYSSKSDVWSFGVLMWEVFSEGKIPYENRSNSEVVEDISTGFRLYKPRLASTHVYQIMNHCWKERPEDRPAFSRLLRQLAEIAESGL
Structure (SMILES),inhibition [1] [%],inhibition [2] [%],inhibition [3] [%],inhibition [4] [%],inhibition [5] [%],inhibition [6] [%],inhibition [7] [%],inhibition [8] [%],inhibition [9] [%],inhibition [10] [%],inhibition [11] [%],inhibition [12] [%],inhibition [13] [%],inhibition [14] [%],inhibition [15] [%],inhibition [16] [%],inhibition [17] [%],inhibition [18] [%],inhibition [19] [%],inhibition [20] [%]
Fc1ccc(-c2ncn(CCCN3CCOCC3)c2-c2ccncc2)cc1,3.15,-0.58,-0.73,5.04,0.03,0.07,0.05,0.18,1.37,-0.55,-2.27,-1.42,2.38,2.24,-1.55,-0.34,0.12,-0.04,0.12,0.83
Cc1ccc(NC(=O)c2ccoc2)cc1-c1ccc(C(=O)NCC2CC2)cc1,4.64,2.06,-0.9,4.04,5.74,0.17,6.22,-2.68,2.71,0.65,1.16,4.54,5.55,2.46,1.25,1.81,3.42,0.32,0.32,-0.83
COc1ccc(C2=C(N3CCc4ccccc43)C(=O)NC2=O)cc1,7.64,4.84,4.9,9.59,3.5,1.33,3.21,2.49,4.23,2.77,4.68,8.17,9.54,4.43,6.19,4.83,8.59,2.42,1.91,1.76
CS(=O)(=O)CCNCc1cc(-c2cc3c(Nc4ccc(OCc5cccc(F)c5)c(Cl)c4)ncnc3s2)cs1,8.5,6.1,8.12,9.23,5.05,1.58,-1.31,7.21,7.82,0.55,2.71,6.52,7.87,5.7,4.5,11.5,4.74,1.69,2.82,1.89
N#Cc1ccc(Oc2nccc(-c3c(-c4ccc(F)cc4)ncn3C3CCNCC3)n2)cc1,9.35,4.8,4.75,8.02,4.07,-3.29,-0.83,0.11,9.12,-0.87,3.01,5.66,5.1,-0.43,0.96,3.29,3.86,3.14,4.24,-0.47
NS(=O)(=O)c1ccc(N/N=C2\C(=O)Nc3ccc(C(=O)NCCCn4ccnc4)cc32)cc1,19,6.29,4.25,37.3,32.9,4.15,26.7,2.86,6.33,2.07,19.2,5.3,17.8,2.13,3.17,6.3,6.66,2.1,3.71,1.19
Cc1ccc(C(=O)NC(C)C)cc1-c1ccc(C(=O)NCC2CC2)cc1,4.93,-2.88,0.01,-5.71,5.33,1.2,2.58,-3.16,0.94,-0.23,0.91,-3.59,-1.19,-3.27,-3.34,-1.9,-4.51,-4.15,-4.41,-1.4
O=C1Nc2ccccc2/C1=C/Nc1ccc(-n2cncn2)cc1,12.4,4.56,2.82,22.4,45.8,16.8,40.2,6.47,34.5,2.68,7.09,5.82,11.7,10.8,16.7,9.38,14.8,2.54,5.98,1.26
NC(=O)c1cc(-c2ccc(F)cc2)cc(-c2ccncc2)c1N,19.1,5.25,2.93,11.9,-3.97,-0.28,0.18,2.97,15.4,0.07,5.17,6.59,7.14,2.14,-0.61,5.25,5.27,1.58,1.32,0.92
COc1cc(Nc2ncc(-c3ccccc3)o2)cc(OC)c1OC,8.49,-0.55,2.1,5.82,63.1,7.69,36.7,20.1,57.6,6.4,37.5,3.3,31.2,1.91,2.07,4.48,-0.22,-2.58,-1.95,-0.21
COc1cc(C)c(N(C)C(=O)CN(C)C)cc1Nc1nc(Nc2cccc(F)c2C(N)=O)c2cc[nH]c2n1,3.64,2.25,2.83,4.16,2.97,–,–,-0.28,4.04,-3.95,-2.41,2.52,4.78,31.2,81.6,52.5,107,5.09,17.1,-2.44
COc1cc(Nc2ncc3c(C)nc(-c4cccc(Oc5ccccc5)c4)n3n2)cc(OC)c1OC,81.4,–,–,3.03,20.2,-1.15,0.93,1.83,22.3,1.2,8.45,3.59,5.25,3.82,5.13,5.22,8.16,2.99,3.66,0.96
CN(C)CCCNc1nccc(-c2c(-c3ccc(F)cc3)nn3cc(C(F)(F)F)ccc23)n1,0.61,2.56,2.23,2.37,2.47,–,-6.61,2.1,2.47,-2.36,0.28,3.12,7.89,-7.12,-5.52,0.53,-0.49,2.55,0.73,-2.44
CCS(=O)(=O)c1ccc(OC)c(Nc2ncc(-c3ccccc3Cl)o2)c1,6.89,0.86,3.51,–,17.4,7.55,29.9,9.53,40.3,2.29,19.1,4.06,11.8,1.62,5.87,-0.92,3.26,1.25,3.78,0.29

# — ChEMBL document CHEMBL1961873, “Compounds: GSK PKIS; Assays: Nanosyn kinase panel” (2012)
